Measurements from PubChem BioAssay AID504848 (National Center for Advancing Translational Sciences (NCATS), 2011).
Out of some 2,300 compounds screened, about 1,400 (61%) were called active. Another 29% or so got no clear call; they are omitted. Calls come from the whole dose curve; as a rule, active = well fitted inhibition curve with a large enough effect; inconclusive = small, poorly fitted or top-dose-only effect, or effect the other way; inactive = no such curve, though single readings can be large or run the other way. So high a share suggests a set chosen from earlier hits. The list shows a part of the results.

Assay: Confirmation screen for delayed death inhibitors of the malarial parasite plastid, 96 hour incubation; note: nearly all actives have a fitted effect of over 60% in size
Details: P. falciparum luciferase growth in erythrocytes; series mostly up to 28.7 µM
Method in brief: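 Two-generation (96 h, 37 C) exposure of P. falciparum carrying an integrated firefly luciferase reporter in erythrocytes, 0.1% parasitemia and 2% hematocrit final, Albumax-supplemented RPMI. Luminescence decrease measures growth inhibition.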
Potency is the fitted concentration of half-maximal effect.

Row | SMILES | Potency
1 | CCOC(=O)C1=C(C)N=c2s/c(=C\c3ccc(OCC(=O)O)cc3)c(=O)n2C1c1ccc(OC(C)C)cc1 (centres undefined) | 2.51 µM (active)
2 | O=C(O)CCNS(=O)(=O)c1cccc(Br)c1 | inactive
3 | CCC/C(=N\NC(=O)c1ccco1)c1ccc(Cl)s1 | 12.6 µM (active)
4 | Brc1ccc(/C=N/Nc2ncnc3c2cnn3Cc2ccccc2)cc1 | 3.55 µM (active)
5 | CCN(CC)C(=O)CSc1nc(COc2ccccc2)nc2ccccc12 | 11.2 µM (active)
6 | CCOc1ccccc1Nc1nnc(SC(C)C(=O)Nc2nc(-c3ccccc3)cs2)s1 (centres undefined) | 15.8 µM (active)
7 | O=C(CCl)Nc1c2c(nn1-c1ccccc1)CSC2 | 2.24 µM (active)
8 | Cn1c2ccccc2c(=O)c2ccc(C#Cc3ccc(N)cc3)cc21 | 11.2 µM (active)
9 | CCOc1ccc(C(C)=O)cc1COc1ccc(-c2nnco2)cc1 | 11.2 µM (active)
10 | Cc1ccccc1-n1c(SCC(=O)c2c(N)n(C3CC3)c(=O)[nH]c2=O)nnc1N1CCOCC1 | 7.94 µM (active)
11 | CCn1c(=O)n(CC)c2cc(N3CCCC3)c(NC(=O)c3ccc(C)cc3)cc21 | 7.08 µM (active)
12 | S=c1nc2c(n[nH]1)c1ccccc1n2CCc1ccccc1 | 12.6 µM (active)
13 | Cc1cc(C)n2nc(SCC(=O)N3CCN(c4ccc(F)cc4)CC3)nc2n1 | 12.6 µM (active)
14 | CCCCCCCOc1ccc(C2(C)NC(=O)NC2=O)cc1 (centres undefined) | 8.91 µM (active)
15 | Cc1cc(=O)n2nc(N3CCC(C(=O)NCCc4ccc(Cl)cc4)CC3)sc2n1 | 10 µM (active)
16 | CC(C)OCCCNc1ncnc2c1[nH]c1ccc(F)cc12 | 4.47 µM (active)
17 | O=C(CNC(=O)c1ccco1)OCC(=O)c1ccccc1 | inactive
18 | O=C(CCN1C(=O)/C(=C/c2ccccc2)SC1=S)N[C@@H](CO)Cc1ccccc1 | 12.6 µM (active)
19 | COc1cccc(/C=C2\SC(N3CCCC(C)C3)=NC2=O)c1OC (centres undefined) | 11.2 µM (active)
20 | C=C1c2c(Cl)ccc(O)c2C(O)=C2C(=O)[C@@]3(O)C(O)=C(C(N)=O)C(=O)[C@@H](N(C)C)[C@@H]3[C@@H](O)[C@H]12 | 2 µM (active)
21 | CN1C(=O)Cc2cc(S(=O)(=O)N3CCN(c4cccc(C(F)(F)F)c4)CC3)ccc21 | 12.6 µM (active)
22 | CC(=O)c1c(C)[nH]c(C(=O)COC(=O)COc2ccccc2F)c1C | inactive
23 | CCOC(=O)/C=C/C(=O)Nc1ccc(S(=O)(=O)N(C)c2ccccc2)cc1 | 10 µM (active)

Row | SMILES | Potency
24 | O=C(c1cccc(S(=O)(=O)N2CCc3ccccc32)c1)N1CCN(c2ccccc2)CC1 | 11.2 µM (active)
25 | Fc1ccccc1N1CCN(c2ncnc3[nH]ncc23)CC1 | inactive
26 | COc1ccc(-c2cc(-c3ccccc3)nc(SC(C)C(=O)O)c2C#N)cc1 (centres undefined) | 10 µM (active)
27 | CN(CC(=O)Nc1ccc(Cl)cc1)C(=O)Cc1c(F)cccc1Cl | 10 µM (active)
28 | COc1cc(Cn2nnc3ccccc32)ccc1O | 11.2 µM (active)
29 | c1ccc2oc(Cc3ccc(Cc4nc5ccccc5o4)cc3)nc2c1 | 8.91 µM (active)
30 | COc1cc(CNC(=O)CCn2nc(C)c3c(C)n(-c4ccccc4)nc3c2=O)cc(OC)c1OC | 12.6 µM (active)
31 | COc1cccc2sc(Nc3nnc(-c4ccccc4Cl)o3)nc12 | inactive
32 | Cc1ccc(-n2nc3c(=O)n(CCCC(=O)NCc4ccco4)nc(C)c3c2C)cc1 | 2.24 µM (active)
33 | O=C(c1ccco1)N1CCN(C(=O)C2CCCc3c2[nH]c2ccc(Cl)cc32)CC1 (centres undefined) | 12.6 µM (active)
34 | COc1ccc(CCNC(=O)C(=O)NCC2OCCN2S(=O)(=O)c2ccc3c(c2)OCCO3)cc1OC (centres undefined) | 11.2 µM (active)
35 | COC(=O)c1cn(C)c2ccc(S(=O)(=O)N3CCCC3)cc2c1=O | inactive
36 | Cc1cccc(CSc2cccc3cccnc23)c1 | 12.6 µM (active)
37 | Cc1cccc(N2CCN(C3=NC(=O)C(Cc4ccccc4)S3)CC2)c1 (centres undefined) | 1.58 µM (active)
38 | C=CCn1cccc(/C=C/C(=O)c2ccc(C(C)(C)C)cc2)c1=S | 0.794 µM (active)
39 | CCN1CCCC1CNC(=O)c1ccc2c(c1)N(Cc1ccccc1F)C(=O)c1ccccc1S2(=O)=O (centres undefined) | 2 µM (active)
40 | CCOC(=O)CN1C(=O)/C(=C/c2c(F)cccc2Cl)Oc2ccccc21 | 12.6 µM (active)
41 | C/C(=N\NC(=S)Nc1cccc(C)c1)c1ccccc1 | 11.2 µM (active)
42 | CN1C(=O)c2ccccc2N(C)C1c1cccc(O)c1 (centres undefined) | 15.8 µM (active)
43 | CC(C)C(=O)N1CCN(c2ccc(NC(=O)c3ccc([N+](=O)[O-])o3)cc2)CC1 | 4.47 µM (active)
44 | C#Cc1ccc(CN2CCN(CCCc3ccccc3)C(CCO)C2)cc1 (centres undefined) | 7.08 µM (active)
45 | COc1ccc(NC(=O)Cc2ccc(Cl)cc2)cc1S(=O)(=O)N1CCCCC1 | 14.1 µM (active)
46 | N#C/C(=C\C=C\c1ccccc1[N+](=O)[O-])C(=O)NC1CCCCC1 | 5.01 µM (active)

Row | SMILES | Potency
47 | Cc1cc(Sc2nnc(/N=C/N(C)C)s2)c2ccccc2n1 | 7.08 µM (active)
48 | Cn1nnnc1Sc1ncnc2scc(-c3cccc(S(C)(=O)=O)c3)c12 | 12.6 µM (active)
49 | CC1CCN(c2ccc3nnc(CCC(=O)N4CCN(c5ccccc5F)CC4)n3n2)CC1 | 10 µM (active)
50 | COc1ccc(-c2nc(N3CCN(C)CC3)sc2-c2ccc(OC)cc2)cc1 | 12.6 µM (active)
51 | Cc1sc(NC(=O)c2c(F)cccc2F)nc1-c1ccccc1 | inactive
52 | O=C(CSc1nc2nn(-c3ccccc3)c(=O)c-2c2n1CCCCC2)c1ccc(O)c(O)c1 | 11.2 µM (active)
53 | CC1=CC(C)(C)N2C(=O)C3(NCCc4c3[nH]c3ccccc43)c3cc(C)cc1c32 (centres undefined) | 11.2 µM (active)
54 | CCN(CC(=O)Nc1ccc(S(=O)(=O)N2CCOCC2)cc1)Cc1ccccc1 | 10 µM (active)
55 | COc1cccc(C(=O)NC2CC(C)(C)Cc3c2cnn3-c2cccc(F)c2)c1OC (centres undefined) | 12.6 µM (active)
56 | O=C(NC12CC3CC(CC(C3)C1)C2)c1ccc([N+](=O)[O-])o1 | 2.24 µM (active)
57 | C[n+]1ccn(CC(=O)c2ccc(Cl)cc2)c1 | 14.1 µM (active)
58 | COc1ccc(CSC2=NCCN2)cc1Br | 12.6 µM (active)
59 | CCCCn1c(C2CCCCC2)nc2cc3[nH]c(=O)c(C(C)C)nc3cc21 | 11.2 µM (active)
60 | Cc1ccc2c(c1)N(CCC(=O)NCc1ccco1)C(=O)CO2 | inactive
61 | N#Cc1cc(C(=O)c2cc(Cl)ccc2O)cn(-c2ccccc2)c1=O | 12.6 µM (active)
62 | Cc1cc(C)n(CC(O)COc2ccccc2)n1 (centres undefined) | 0.891 µM (active)
63 | O=C(CSc1cccc2cccnc12)N/N=C/c1cccnc1 | 12.6 µM (active)
64 | CSc1ccccc1OCc1cc(C(=O)N(C)CCc2c(C)n[nH]c2C)no1 | 10 µM (active)
65 | O=C(CCCN1C(=O)/C(=C/c2cccs2)SC1=S)Nc1ccc(O)cc1 | 7.08 µM (active)
66 | Cc1cc(C)cc(-n2c(N)c(C(=O)Nc3c(C)n(C)n(-c4ccccc4)c3=O)c3nc4ccccc4nc32)c1 | 3.16 µM (active)
67 | COc1cc2c(cc1OC)-c1cc(N3CCc4ccccc43)nc(=O)n1CC2 | 5.01 µM (active)
68 | CCc1cc(SC#N)ccc1N | 8.91 µM (active)
69 | O=C1NC(=Nc2ccccc2)S/C1=C\c1ccccc1 | 11.2 µM (active)

Row | SMILES | Potency
70 | CC(=O)N1CCSc2ccc(S(=O)(=O)Nc3ccc(C)cc3)cc21 | 12.6 µM (active)
71 | COc1ccccc1N1CCN(C(=O)c2noc(C(C)C)c2[N+](=O)[O-])CC1 | 8.91 µM (active)
72 | CCC(=O)Nc1ccc(C(=O)Cn2ncc(Cl)c(Cl)c2=O)cc1 | 15.8 µM (active)
73 | Cc1ccc(CNS(=O)(=O)c2ccc(C)s2)cc1 | inactive
74 | O=C1CN(c2nc(-c3cccnc3)nc3scc(-c4ccccc4)c23)CCN1 | inactive
75 | COc1ccc(C(=O)CC(SCC(NC(C)=O)C(=O)O)c2ccc(Cl)cc2)cc1OC (centres undefined) | 11.2 µM (active)
76 | CCNc1nc(NCC)n2c(SCC(=O)Nc3ccccc3F)nnc2n1 | 11.2 µM (active)
77 | CC(C)N1CCC(N2CCN(Cc3ccc(-c4ccc(Cl)cc4)o3)CC2CCO)CC1 (centres undefined) | 5.01 µM (active)
78 | CCOC(=O)c1ccc(CNC(=O)c2cc(COc3ccccc3SC)on2)o1 | inactive
79 | COc1ccc(CNc2ncc(-c3ccc(Cl)cc3)n2C)c(OC)c1OC | 12.6 µM (active)
80 | CCc1ccccc1Nc1nc(N)nc(COC(=O)CCNS(=O)(=O)c2ccccc2)n1 | 12.6 µM (active)
81 | Cc1ccccc1NC(=O)Cc1nnc(SCC(=O)NC2CCCCC2)n1C | inactive
82 | Cc1ccc(C(=O)NC2CCCCC2)cc1S(=O)(=O)N1CCCC1 | 10 µM (active)
83 | Cc1ccc2c(c1)c1c3n2CCN(C(=O)CCl)C3CCC1 (centres undefined) | 14.1 µM (active)
84 | CC1CCCCN1C(=O)COC(=O)c1cccc(NS(=O)(=O)c2ccccc2)c1 (centres undefined) | inactive
85 | O[C@@H]1[C@@H](O)C=C2CCN3Cc4cc5c(cc4[C@H]1C23)OCO5 (some centres undefined) | 1.58 µM (active)
86 | O=C(O)c1ccccc1NS(=O)(=O)c1cccc(-n2sc3ccccc3c2=O)c1 | 12.6 µM (active)
87 | CCCCN(C)CCNC(=O)c1cc2c(=O)[nH]c3ccccc3c2n1C | 12.6 µM (active)
88 | CCCCOc1ccc(NC2=NC3(CCCC3)N=C(N)N2)cc1 | 0.708 µM (active)
89 | COCCNC(=O)CCCCCN1C(=O)CCC1=O | inactive
